DAX1 inh-1: inhibitors of human orphan nuclear receptor DAX1 (NR0B1). HEK293 Gal4-DAX1 luciferase reporter, luminescence. AID 504766. P51843. hit rate 0.99% among 340,000. inhibition, % at 6.75 µM;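 active = inhibition above the mean over all tested compounds plus 3 SD, cut at about 4.2% in these data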;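 also: 0% = DAX1-transfected cells with DMSO and 100% = empty-vector control cells with DMSO; inhibition shows as a rise in luminescence from relieved DAX1 repression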
Target sequence (P51843 207-470 limits assumed): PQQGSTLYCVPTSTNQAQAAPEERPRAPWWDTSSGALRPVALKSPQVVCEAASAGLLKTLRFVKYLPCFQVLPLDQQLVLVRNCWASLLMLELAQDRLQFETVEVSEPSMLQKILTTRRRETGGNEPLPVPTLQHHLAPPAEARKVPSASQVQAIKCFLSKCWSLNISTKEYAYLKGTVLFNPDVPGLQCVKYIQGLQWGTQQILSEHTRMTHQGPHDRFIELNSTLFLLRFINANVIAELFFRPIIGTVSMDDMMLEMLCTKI
AHR act: activates the human aryl hydrocarbon receptor; AHR-responsive luciferase reporter cells, luminescence; hit rate 2.5% among 320,000; activation, % at 5 µM; P35869; in the data active = activation above about 47%;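 also: 0% = vehicle wells and 100% = reference agonist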
DAX1 inh-2: blocks DAX1 repression of SF-1 activated StAR promoter; HEK293T StAR-luciferase reporter, SF-1/DAX-1 repression relief; inhibition, % at 6.8 µM; hit rate 1.1% among 370,000; AID 652010;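 active = inhibition above the mean over all tested compounds plus 3 SD, cut at about 3.6% in these data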;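 also: 0% = DAX-1 cells with DMSO and 100% = cells lacking DAX-1 with DMSO; higher inhibition means more luminescence from relief of DAX-1 repression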
ssDAF12 agonist: activators of S. stercoralis DAF-12 nuclear receptor; HEK293 ssDAF-12/GRIP1 lit1-tk-luc reporter, luminescence; % of 3 µM dafachronic acid response; activation, % at 6.8 µM; hit rate 1% among 370,000; AID 652126;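 active = activation above the mean over all tested compounds plus 3 SD, cut at about 0.9% in these data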;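 also: 0% = DMSO-only wells and 100% = 3 µM delta7-dafachronic acid wells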
hgDAF12 agonist: hgDAF-12 agonism, primary luciferase screen; HEK293 GAL4-hgDAF12 UAS-luciferase reporter, agonist luminescence; normalized to butyrate control; activation, % at 6.8 µM; hit rate 1.8% among 370,000; AID 687014;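 active = activation above a cutoff set at the mean of all screened compounds plus 3 SD, cut at about 10% in these data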;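 also: 0% = DMSO wells and 100% = sodium butyrate wells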
hcDAF12 agonist: activates DAF-12 receptor from parasite H. contortus; HEK293 hcDAF-12 lit1-tk-luc reporter, luminescence; 0% DMSO, 100% Δ7-dafachronic acid; hit rate 1.4% among 370,000; activation, % at 6.8 µM;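 active = activation above the mean of all tested compounds plus 3 SD, cut at about 5.5% in these data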;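 also: 100% = response to 3 µM Δ7-dafachronic acid high control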
* = called active by the depositor; x = not tested or not shown. An excerpt weighted towards active compounds, which were near 5.7% of everything screened.

SMILES	DAX1 inh-1	AHR act	DAX1 inh-2	ssDAF12 agonist	hgDAF12 agonist	hcDAF12 agonist
Fc1ccc(N2CCN(C3=Nc4ccccc4Sc4ccccc43)CC2)cc1	x	x	-1.5	1.3*	-6.7	-2.0
O=C(Nc1cccc(F)c1)c1ccc2c(c1)OCO2	2.9	56.2*	1.0	-0.3	7.4	0.9
COc1ccc(C(=O)N/N=C/c2ccc(SC)cc2)cc1	-0.2	13.1	-0.2	-0.6	11.5*	-2.4
CCN1C(=O)C2C(c3ccc(O)c(OC)c3)NC(C)(C(=O)OC)C2C1=O (configuration not stated)	-0.9	2.5	-0.5	-1.0	-1.2	-2.1
N#Cc1ccc(C(c2nnnn2C2CCCC2)N2CCC(Cc3ccccc3)CC2)cc1 (configuration not stated)	-0.8	15.0	-0.4	-0.5	1.1	-1.9
Cc1noc(C(=O)Nc2cccc(O)c2)c1Cl	-0.2	17.4	1.1	0.5	3.6	5.6*
O=C(Nc1nc2c(F)c(F)c(F)cc2s1)c1ccco1	1.4	1.5	0.4	-0.7	4.7	0.6
CCOc1ccc(N2CC(=O)N/C2=N\c2nc(C)cc(C)n2)cc1	-0.1	50.1*	-0.3	-1.6	0.1	-1.6
O=C(c1ccco1)N(Cc1ccc(Cl)cc1)Cc1ccco1	-0.2	5.3	-2.0	-0.2	2.7	5.7*
Fc1ccc(NC(=S)Nc2cccc3ccccc23)cc1	0.6	50.3*	0.7	0.2	1.8	5.7*
Cc1cccc(-c2nc(N)nc(N)n2)c1	1.5	10.2	0.6	-0.8	2.9	1.8
CN(C)CCN1C(=O)c2cccc3cc([N+](=O)[O-])cc(c23)C1=O	6.9*	x	-6.9	0.3	-5.2	6.5*
CC(=O)C1=C(O)C(=O)N(C)C1c1ccccc1[N+](=O)[O-] (configuration not stated)	2.2	36.1	-0.4	2.0*	-2.1	5.1
CCOc1ccccc1NC(=O)c1cc2ccccc2o1	1.1	x	0.3	0.9*	7.0	4.5
COc1cccc2c1C(=O)c1c(O)c3c(c(O)c1C2=O)C[C@](O)(C(C)=O)C[C@H]3O[C@@H]1C[C@@H](N)[C@@H](O)[C@@H](C)O1	-0.4	64.5*	-7.9	-2.3	-9.6	-3.0
COc1ccc(/C=C/c2ccc3cccc(O)c3n2)cc1Br	1.4	-0.2	0.1	-1.1	2.9	-1.9
CSC1=NCCN1C(=O)c1ccc(C)cc1	0.2	-0.1	0.4	-1.2	2.1	-0.3
CCn1nc(C)c(/C=N\NC(=O)c2ccc3c(c2)OCO3)c1C	2.5	73.5*	1.6	-0.9	9.2	1.1
CC(C)C[C@H](CO)Nc1nc(Nc2cccc(Cl)c2)c2ncn(C(C)C)c2n1	-1.1	18.6	0.0	-1.5	-1.5	-1.8
Cc1csc(NC(=O)CSc2nnc(Cc3cccn3C)n2CCc2ccccc2)n1	-2.8	0.2	-2.4	-1.0	-3.1	0.7
O=C(Nc1cccc(C(F)(F)F)c1)C1CCCO1 (configuration not stated)	-1.0	-2.0	0.4	-0.7	2.7	0.0
O=C(O)c1cccc(N2C(=O)c3cccnc3C2=O)c1	0.8	1.0	0.1	-1.4	2.0	-1.2
COc1cccc(/C=N/n2nnnc2N)c1OCc1ccccc1Cl	-0.8	4.2	-1.1	-1.8	-2.2	-0.9
CCCn1c(-c2ccc(OC)cc2)nc2ccccc21	0.3	24.9	-0.3	-1.5	1.1	0.1
COC(=O)c1cc(C(=O)Nc2cc(C)ccn2)cc([N+](=O)[O-])c1	1.0	5.2	0.1	-0.9	1.6	0.3
SMILES	DAX1 inh-1	AHR act	DAX1 inh-2	ssDAF12 agonist	hgDAF12 agonist	hcDAF12 agonist
COc1ccc(CCN2CCCC(CN(C)C(=O)c3cc(C)oc3C)C2)cc1 (configuration not stated)	1.3	2.5	1.6	0.8	10.7*	4.4
CCc1ccc(NC(=O)C(=S)NC2CCCCC2)cc1	2.0	-2.5	1.1	-0.7	8.0	1.8
NC(=O)C1CC(=O)N(c2ccc(OCc3ccc(Cl)cc3)cc2)C1 (configuration not stated)	0.8	0.0	2.9	0.5	11.6*	3.1
CN=Cc1sc2ccccc2c1O	1.0	10.0	0.1	-0.8	1.0	3.0
Cn1c(CC(=O)Nc2ccc(F)cc2)c(Sc2ccccc2)c2ccccc21	0.2	22.3	0.1	-0.6	0.2	6.5*
O=C(CCCNS(=O)(=O)c1cccc2nsnc12)NCc1ccc(Cl)cc1	-1.1	6.7	-0.4	-1.1	-0.2	-2.2
CCOC(=O)c1ccc(NC(=O)c2ccccc2)cc1	0.5	1.2	2.0	-0.8	10.8*	3.9
CCc1cc2c(=O)c(-c3cscn3)coc2cc1O	0.0	73.5*	1.3	1.0*	10.9*	5.7*
Cc1cc(NC(=O)CCC(=O)N(c2cccc(F)c2)C(C(=O)NC2CCCC2)c2ccc(C)o2)no1 (configuration not stated)	2.3	-0.3	-0.1	-1.6	-0.7	-2.8
Cc1ccc(S(=O)(=O)NNC(=O)c2cc3cc4ccccc4nc3s2)cc1	0.0	14.6	-0.1	-1.0	-1.8	-0.4
CCN1CCN(c2cc3c(nn2)Oc2ccccc2N3C)CC1	0.3	-3.0	2.9	-0.6	12.1*	4.0
Cc1cc(C)c(S(=O)(=O)/N=C2/C=C(SCC(=O)O)C(=O)c3ccccc32)cc1C	1.6	x	x	x	x	x
COc1ncccc1-c1nnn(-c2ccccc2)n1	1.9	31.4	3.2	1.3*	11.2*	5.7*
Nc1c2c(=O)[nH]c(O)cc2nn1-c1ccccc1	1.3	x	-1.2	1.2*	-1.2	4.5
N#CCSc1n[nH]c2nc3c(c(=O)n12)C1(CCCC1)Cc1ccccc1-3	-0.4	51.9*	0.5	-1.0	-1.1	-1.8
CC(=Nc1ccccc1)C1=C(O)C(Cc2ccc(F)cc2)NC1=O (configuration not stated)	-0.1	x	-4.0	-0.8	6.7	-1.0
C=CCNC(=O)CSc1nnc(-c2ccc(S(=O)(=O)N3CCCC3)cc2)n1C	-0.2	3.8	0.2	-1.2	-1.0	-1.9
NC(=O)CCCn1c(C(=O)c2cc(Cl)c(N)c(Cl)c2)c2ccc([N+](=O)[O-])cc2[n+]1[O-]	-3.0	76.6*	-1.4	-0.6	-7.1	-2.2
CSc1nc(Cc2ccccc2)nc2ccccc12	0.3	-3.4	0.1	-0.9	3.4	0.0
Cn1c(/C(C#N)=C(\O)c2cccc(F)c2)nc2ccccc21	1.3	63.3*	0.4	1.4*	2.5	4.3
CCOC(=O)C1CCCN(C(=S)Nc2ccc(C)cc2C)C1 (configuration not stated)	1.1	0.6	-0.3	-0.6	0.2	-0.4
O=c1oc(-c2ccc(O)c(O)c2)cc2cc(O)cc(O)c12	7.6*	11.5	2.2	0.8	9.2	13.3*
COc1cccc(C2CN(c3ccc(F)cc3F)N=C2c2cccs2)c1OC (configuration not stated)	-0.6	10.3	-0.6	-1.3	-0.3	-1.3
O=C(Oc1ccc(Br)cc1C(=O)/C=C/c1ccccc1F)c1ccco1	0.9	56.5*	-1.2	-1.5	6.0	4.2
COCCCN(C(=O)c1ccc(-c2ccc(C(C)=O)cc2)o1)c1c(N)n(CC(C)C)c(=O)[nH]c1=O	0.3	x	0.2	-0.8	-0.8	0.2

High-throughput results deposited in PubChem by The Scripps Research Institute Molecular Screening Center.
